PubChem BioAssay (NCI)
This is part of a sample that, as a whole, favours compounds with a hit. Of some 83,000 tested, about 20% had one in any assay.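 48-hour exposure, single concentration, 96-well plates; percent growth endpoint where 0 means no net growth. Active: below 10.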 Unmarked numbers belong to inactive results. The source made the active and inactive calls.

Tested on: HL-60(TB) leukemia
Test: NCI-60 one-dose screen, 48 h (100 = growth as untreated, 0 = no growth, -100 = all killed)
Settings: 10 µM unless noted

**Q.** For CCOC(=O)CCCn1c(-c2ccccc2)cc(-c2ccccc2)c(C#N)c1=O, which growth is on record?
**A.** 77.9%

**Q.** Which growth does the source give for O=C(O)c1cccc(N/C=C/C(=O)c2cc3cc(Br)ccc3oc2=O)c1 here?
**A.** 99.8%

**Q.** With COc1ccc(/C=C/C(=O)NCC(C)O)cc1 (stereo unspecified) as the compound, how does the growth read?
**A.** 109%

**Q.** O=C(CCCCCCC(=O)Nc1ccc2c(c1)/C(=C/c1ccc[nH]1)C(=O)N2)NO was tested. Which growth did it give?
**A.** 16.5%

**Q.** How did the growth turn out when CCCNc1nc2ccccc2c2c(=O)c3cccc(Cl)c3sc12 was run?
**A.** 108%

**Q.** CCCC(C)c1ccc(OCCCCCCN2CCNCC2)cc1 (stereo unspecified) was tested. Which growth did it give?
**A.** -44.9% (active)

**Q.** With C=CC(COC(c1ccccc1)(c1ccccc1)c1ccccc1)N(CC)CC (stereo unspecified) as the compound, how does the growth read?
**A.** 48.1%

**Q.** How did the growth turn out when O=C1/C(=C/c2ccccn2)CCc2ccccc21 was run?
**A.** 56.6%

**Q.** Which growth does the source give for COc1ccc2nc3cc(Cl)ccc3c(NCCN)c2c1 here?
**A.** -51.5% (active)

**Q.** How did the growth turn out when COc1cc(NC(C)CN(CC(C)C)C(C)C)c2ncccc2c1 (stereo unspecified) was run?
**A.** 101%

**Q.** With CCOC(=O)c1c(NC(=O)c2ccc(Cl)cc2)sc2c(CN(C)C)c(O)ccc12 as the compound, how does the growth read?
**A.** 12.5%

**Q.** Which growth does the source give for N#CC(=C1SCS1)[N+](=O)[O-] here?
**A.** -4.02% (active)

**Q.** CC(C)(C)OC(=O)N1C/C(=C\c2cccs2)C(=O)/C(=C/c2cccs2)C1 was tested. Which growth did it give?
**A.** 96.7%

**Q.** Which growth does the source give for C=CC(=O)Nc1cccc(C)c1Nc1cc(-c2cccnc2Cc2c(C)c(OC)cc(OC)c2C)ncn1 here?
**A.** -23% (active)

**Q.** With COc1ccc2c(c1)C(C)Cc1c(ncnc1-n1cnc3ccccc31)N2C (stereo unspecified) as the compound, how does the growth read?
**A.** -5.85% (active)

**Q.** For CC(SC(C)C(=O)N/N=C/c1cccc(Cl)c1)C(=O)N/N=C\c1cccc(Cl)c1 (stereo unspecified), which growth is on record?
**A.** 82.8%

**Q.** With COc1cccc(-c2nc3sccn3c2-c2ccnc(NCCCNS(=O)(=O)c3c(Cl)cccc3Cl)c2)c1 as the compound, how does the growth read?
**A.** 17.9%

**Q.** For COCCOCCCl, which growth is on record?
**A.** 110%

**Q.** O=C1CC(c2ccccc2)Cc2nc3ccc(Cl)cc3cc21 (stereo unspecified) was tested. Which growth did it give?
**A.** -20.7% (active)

**Q.** Which growth does the source give for O=C(/C=C/c1ccc([N+](=O)[O-])cc1)c1ccc2c3c(cccc13)CC2 here?
**A.** 14.4%

**Q.** Which growth does the source give for Nc1nc(Nc2ccccc2SSc2ccccc2Nc2nc(N)nc(-c3cccs3)n2)nc(-c2ccsc2)n1 here?
**A.** -7.94% (active)

**Q.** For COc1cc(-c2nn(-c3cccc(NC(=O)CCN4CCN(Cc5ccccc5)CC4)c3)cc2-c2ccncc2)ccc1Cl, which growth is on record?
**A.** -5.82% (active)

**Q.** For Cc1nc2sc(C(=O)Nc3cccc(Cl)c3)c(N)c2cc1C(O)c1ccccc1 (stereo unspecified), which growth is on record?
**A.** -40.9% (active)

**Q.** For CC(=O)c1ccc2c(c1)C1C=CCC1[C@H](c1cc3c(cc1Br)OCO3)N2 (stereo partly specified), which growth is on record?
**A.** -45.3% (active)

**Q.** How did the growth turn out when CC1(C)CC(=O)c2c(nn(-c3ccc(Br)cc3)c2-c2cn(-c3ccccc3)nc2-c2cccnc2)C1 was run?
**A.** 92.1%

**Q.** For O=C(Nc1ccc2c(c1)OCCO2)C(=O)c1c[nH]c2ccccc12, which growth is on record?
**A.** 13.7%
